Laboratory results as given in PubChem BioAssay AID652054 (National Center for Advancing Translational Sciences (NCATS), 2013).
Screen size: about 360,000 compounds; about 9,100 (2.5%) were called active. Inconclusive results (about 4%) are left out. Rule as the data show it: active = max response below about -50%; inconclusive = no clear call, values can overlap the other calls; inactive = above that. The full list was thinned out, with actives kept by preference.

Biological target: D(3) dopamine receptor (Homo sapiens) (UniProt P35462)
Sequence (P35462 whole entry, looked up): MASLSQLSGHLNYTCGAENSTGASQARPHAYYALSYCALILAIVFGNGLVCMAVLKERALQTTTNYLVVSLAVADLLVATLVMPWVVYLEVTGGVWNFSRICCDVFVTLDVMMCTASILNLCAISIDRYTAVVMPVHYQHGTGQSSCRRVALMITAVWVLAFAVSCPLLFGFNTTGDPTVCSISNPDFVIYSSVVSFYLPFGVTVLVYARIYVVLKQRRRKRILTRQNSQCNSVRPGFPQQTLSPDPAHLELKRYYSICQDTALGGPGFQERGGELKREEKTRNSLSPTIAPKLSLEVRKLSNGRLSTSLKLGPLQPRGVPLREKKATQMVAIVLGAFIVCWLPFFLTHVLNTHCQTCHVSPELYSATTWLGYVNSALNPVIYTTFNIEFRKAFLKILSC
Test: qHTS of D3 Dopamine Receptor Antagonist: qHTS
Details: D3R cells, DiscoveRx beta-arrestin luminescence, antagonist mode; hits give low values
Summary of the method: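 Cells expressing the human receptor were seeded at 1500 cells/well, incubated overnight at 37 degrees C in 5% CO2, then exposed to library compounds with dopamine controls for 90 minutes at 37 degrees C before luminescent detection.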
% is scaled to controls: 0 for no effect and ±100 for the full control effect.

Max response, negative = inhibition, inactive:
Cc1cc(Nc2ccc(C)c(C)c2)n2ncnc2n1 -15.7%
O=C(Nc1cccc2cccnc12)c1ccc2sc([C@H]3C[C@H](O)[C@@H](CO)O3)nc2c1 119%
Cc1cc(O)ccc1-c1cc(C(=O)NCc2cc(C(F)(F)F)cc(C(F)(F)F)c2)[nH]n1 -17.9%
CN(C)C(=O)c1cccc(-c2cnc3sc(NCc4ccc5c(c4)OCO5)nn23)c1 59.7%
COc1ccc(S(=O)(=O)N2CCCCC2c2cc(C(=O)NCc3ccc(F)cc3)no2)cc1 (configuration not stated) 8.77%
CN(C)Cc1ccccc1C1(O)c2ccccc2CSc2ccccc21 (configuration not stated) -12.3%
Cc1cc(=O)c2ccc(NC(=O)c3ccccc3)cc2[nH]1 13.3%
CSc1ncccc1C(=O)N1CCCC(Nc2ccc(F)c(F)c2)C1 (configuration not stated) 1.51%
COc1ccc(Nc2ccc3ccccc3c2)cc1 -3.21%
CC(C)C1CC2=C(C(=O)OC(C)(C)O2)C(c2ccc(F)cc2)O1 (configuration not stated) -3.03%
COC(=O)[C@]12CCCCC=C1N(Cc1ccco1)C(=O)[C@H](CC(=O)NCC1CCCCC1)C2 -0.188%
CCCCCCN1CCN(C2CN(Cc3cn(Cc4ccc(F)cc4)nn3)S(=O)(=O)C2)CC1 (configuration not stated) 3.43%
CC1(C2CC2)NC(=O)N(CC(=O)N2CCN(c3ccccc3F)CC2)C1=O (configuration not stated) -14.5%
COc1cccc(-c2cc(NC(C)=O)c3ncc(-c4cccc(C(C)=O)c4)n3c2)c1 4.06%
CC1CCCCC1NC(=O)/C(C#N)=C/C=C/c1ccccc1[N+](=O)[O-] (configuration not stated) -12.8%
COc1ccc(OC)c(NC(=O)C2CCCN2S(=O)(=O)c2ccc3c(c2)CC(C)N3C(C)=O)c1 (configuration not stated) -11.1%
O=C(NCc1cccnc1)c1cc(C2CCCN(C(=O)CCCc3ccccc3)C2)on1 (configuration not stated) 33.8%
COc1ccc(CC2(CO)CCN(Cc3cnn(C)c3)CC2)cc1 4.38%
O=S1(=O)CC(N2CCN(CCO)CC2)CN1Cc1cn(Cc2ccc(Cl)cc2)nn1 (configuration not stated) -11.2%
CC1Cc2[nH][nH]c(=O)c2C(C2CC2)O1 (configuration not stated) 2.81%
Cc1c(Cl)cccc1NC(=O)NCCCN1CCCC1=O -2.4%
COC(=O)[C@]12CCCCC=C1N(Cc1ccccc1)C(=O)[C@H](CC(=O)NCc1ccc(C)o1)C2 0.174%
Cc1cn([C@H]2C[C@H](O)[C@@H](/C=C/C(=O)NCCCc3ccccc3)O2)c(=O)[nH]c1=O 0%
NC(=O)C1(Nc2ccccc2Cl)CCCC1 -22%
Cc1nc(Nc2ccc3c(c2)OCCO3)c2nnn(Cc3ccccc3Cl)c2n1 -26.4%
CCCc1ccc(OCC(O)CN2CCN(CCO)CC2)cc1 (configuration not stated) 6.19%
COc1cccc(-c2cnc3c(NC(C)=O)cc(-c4cc(F)ccc4OC)cn23)c1 -14.2%
Nc1ncnc2c1ncn2[C@@H]1O[C@H](C(=O)N2CCCN(Cc3ccccc3F)CC2)[C@@H](O)[C@H]1O 15%
COCCCNC(=O)c1ccc(-c2c(C)noc2C)c2ccoc12 0%
O=C(Nc1ccccc1)N1CCC(C(=O)N2CCN(Cc3ccccc3)CC2)CC1 0%
CCOC(=O)N1CCN(C(=O)C[C@@H]2C[C@@]3(C(=O)OC)CC(C)(C)CC=C3N(Cc3ccco3)C2=O)CC1 -6.32%
CC(C)(C)Cc1c(C2CCCCC2)nc2ccc(Br)cn12 20.9%
CC(=O)c1ccc(OCC(O)CN2CCN(S(=O)(=O)c3cccc(Br)c3)CC2)cc1 (configuration not stated) 22%
Cc1ccc(NC(=S)N(CCCN2CCCC2)Cc2cccn2Cc2ccc(Cl)cc2)cc1 -19%
CC(=O)Nc1ccc2c3c(ccc([N+](=O)[O-])c13)CC2 -18.8%
CCN(CC)CCN(C(=O)c1cc(Cl)sc1Cl)c1nc2cc3c(cc2s1)OCO3 -11.6%
Cn1c(C(=O)NCCCN2CCCCC2)cc2sccc21 -17.4%
CC1CC(NC(=S)N(C)C)CC(C)(C)C1 (configuration not stated) -2.04%
O=C(NNS(=O)(=O)Cc1ccccc1)c1ccc([N+](=O)[O-])cc1 -19%
CCN(Cc1ccncc1)C(=S)Nc1ccccc1C 27.7%
COc1cccc(CNC(=O)[C@@H]2CCCN2C(=O)[C@@H]2CCCN2C(=O)c2ccccc2)c1 -10.4%
Cc1cccc(C)c1NC(=O)C(c1cccc(F)c1)N1CCN(C)CC1 (configuration not stated) -13.2%
CCOC(=O)C1C(=O)NCC1c1ccccc1 (configuration not stated) -22.2%
O=C(CSc1ccc(-c2ccccc2)nn1)NCC1CCCO1 (configuration not stated) -1.73%
Clc1ccc(-c2cccc3nccn23)cc1 0%
COCCNc1nc(NCc2ccc(NC(C)=O)cc2)c2sccc2n1 23.6%

Max response, negative = inhibition, active:
CCN(CC)CCN(C(=O)c1ccc2c(c1)CCCC2)c1nc2c(OC)cccc2s1 -103%
COc1ccc(-c2nc(CS(=O)CC(=O)NCc3cccnc3)c(C)o2)cc1OC (configuration not stated) -53.3%
Fc1ccc(N2CCN(Cc3cnc(Oc4ccc(Br)cc4)s3)CC2)cc1 -67.9%
CN1/C(=C\C=C2\N=C(c3ccc(F)cc3)OC2=O)C(C)(C)c2ccccc21 -63.7%
Cc1ccc2c(c1)C1CN(C)CCC1N2S(=O)(=O)c1cccc(F)c1 (configuration not stated) -54.7%
CCOc1ccccc1OCCCNCc1ccccc1 -58.9%
CCc1ccc(OC2(C)CCN(CCOc3ccc(C)cc3)C2)cc1 (configuration not stated) -75%
Cn1cccc1/C=C1\SC(=S)N(NC(=O)c2ccc(Cl)cc2)C1=O -70.7%
CC(C)=C(NC(=O)c1ccccc1)C(=O)N/N=C(\C)c1ccccc1O -73.8%
O=S(=O)(c1ccccc1)c1nc(-c2ccccc2)oc1NCCCN1CCOCC1 -64.3%
O=C(NC1=CC(=O)c2ccccc2C1=O)c1ccccc1 -88.8%
